Several values for one entry are separate records, joined by “and”; a condition that tells them apart may be missing. Equal entries are not always repeated.
How the values were obtained:
Assay in all cases: growth inhibition (% activity, log2 RLU normalised to DMSO / staurosporine); higher = more growth inhibition
Details in all cases: 33 µM
DIPGX29 = test system: DIPGX29 (H3.3 K27M diffuse intrinsic pontine glioma line)
In short: (§1)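 On Geltrex-coated 384-well plates, pHGG cell lines and H9-derived neural stem cells were grown with approved drugs pinned in at a single final concentration of about 33 μM, in triplicate, for 7 days at 37 °C, 5% CO2. Per-plate normalisation of log2-transformed CellTiter-Glo luminescence to % activity between solvent and positive control wells followed. Each growth-inhibition value is the median over the replicates.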

DIPGX37 = test system: DIPGX37 (H3.3 K27M diffuse intrinsic pontine glioma line)
In short: as §1

DIPGX7 = test system: DIPGX7 (H3.3 K27M diffuse intrinsic pontine glioma line)
In short: as §1

DIPGX9 = test system: DIPGX9 (diffuse intrinsic pontine glioma line)
In short: as §1

HGGX39 = test system: HGGX39 (paediatric high-grade glioma line)
In short: as §1

HGGX6 = test system: HGGX6 (H3.3 G34R paediatric high-grade glioma line)
In short: as §1

HNSC = test system: HNSC
In short: as §1

SUDIPGIV = test system: SUDIPGIV (diffuse intrinsic pontine glioma line)
In short: as §1

SUDIPGVI = test system: SUDIPGVI (diffuse intrinsic pontine glioma line)
In short: as §1

SUDIPGXIII = test system: SUDIPGXIII (diffuse intrinsic pontine glioma line)
In short: as §1

Row | SMILES | growth inhibition (DIPGX29) | growth inhibition (DIPGX37) | growth inhibition (DIPGX7) | growth inhibition (DIPGX9) | growth inhibition (HGGX39) | growth inhibition (HGGX6) | growth inhibition (HNSC) | growth inhibition (SUDIPGIV) | growth inhibition (SUDIPGVI) | growth inhibition (SUDIPGXIII)
1 | CN1C(CCl)Nc2cc(Cl)c(S(N)(=O)=O)cc2S1(=O)=O (stereo not given) | 1.82% | 1.82% | 1.38% | 0.87% | 2.55% | 3.08% | 1.19% | 0.139% | 1.21% | -13.7%
2 | COc1cc(NC(C)CCCN)c2ncccc2c1 (stereo not given) | 19.8% | 14% | 29.6% | 24.2% | 13% | 25.5% | 66.1% | 25.4% | 28.3% | 11.9%
3 | CCN(CC)CCCC(C)Nc1ccnc2cc(Cl)ccc12 (stereo not given) | 2.54% | 3.91% | 3.48% | 2.75% | 2.84% | 2.74% | 2.95% | 1.72% | 2.6% | 0.0881%
4 | NC[C@@H]1O[C@H](O[C@H]2[C@@H](O)[C@H](O[C@@H]3[C@@H](O)[C@H](N)C[C@H](N)[C@H]3O[C@H]3O[C@H](CO)[C@@H](O)[C@H](O)[C@H]3N)O[C@@H]2CO)[C@H](N)[C@@H](O)[C@@H]1O | 0.301% | 2.89% | 0.972% | 0.973% | 1.1% | 1.84% | -2.1% | -0.26% | 0.401% | 0.0349%
5 | NCC[C@H](O)C(=O)N[C@@H]1C[C@H](N)[C@@H](O[C@H]2O[C@H](CN)[C@@H](O)[C@H](O)[C@H]2O)[C@H](O)[C@H]1O[C@H]1O[C@H](CO)[C@@H](O)[C@H](N)[C@H]1O | -1.74% and 1.77% | -1.47% and 4.24% | -2.3% and 3.01% | -2.19% and 1.75% | -0.158% and 4.96% | -2.78% and 2.92% | -1.9% and 2.1% | -1.35% and 2.18% | -1.89% and 2.2% | -0.125% and 0.203%
6 | C/C(O)=C(\C#N)C(=O)Nc1ccc(C(F)(F)F)cc1 | 3.56% | 5.04% | 3.25% | 5.83% | 5.87% | 5.21% | 2.85% | 9.89% | 4.21% | -15.3%
7 | CN(CCOc1ccc(CC2SC(=O)NC2=O)cc1)c1ccccn1 (stereo not given) | 0.694% and -0.307% and -1.83% | 3.97% and -0.209% and -2.53% | 1.8% and -0.988% and -1.81% | 2.03% and 1.11% and 0.786% | 1.62% and 0.821% and 0.11% | 1.66% and 0.11% and -0.818% | -0.719% and -0.633% and -2.63% | 4.42% and -0.944% and -1.21% | 1.7% and -0.11% and -0.397% | -15.6% and -1.12%
8 | CC(C)[C@H](N)C(=O)OCC(CO)OCn1cnc2c(=O)[nH]c(N)nc21 (stereo not given in full) | -0.214% | 1.96% | -0.125% | 0.141% | 0.816% | -2.7% | 0.0503% | 0.2% | -2.51% | 1.45%
9 | CN1CCC[C@@H]1CCO[C@](C)(c1ccccc1)c1ccc(Cl)cc1 | 5.74% | 3.39% | 5.71% | 2.23% | 6.24% | 5.32% | 4.55% | 0.591% | 2.52% | 1.69%
10 | Cc1onc(-c2ccccc2Cl)c1C(=O)N[C@@H]1C(=O)N2[C@@H]1SC(C)(C)[C@@H]2C(=O)O | -0.728% | -0.729% | -0.308% | -1.05% | -0.725% | 1.07% | -1.87% | -0.916% | -0.387% | -9.34%
11 | Nc1nc(O)c2ncn(CCC(CO)CO)c2n1 | -0.633% | 1.72% | 0.291% | -0.106% | 0.105% | -0.242% | 0.639% | 0.184% | 1.56% | 0.273%
12 | CNC[C@H](O)[C@@H](O)[C@H](O)[C@H](O)CO | 1.22% | 3.72% | 2.92% | 1.9% | 4.71% | 1.37% | 3.01% | 2.28% | 3.8% | -1.42%
13 | CCOc1cc(N)c(Cl)cc1C(=O)NCC1CN(Cc2ccc(F)cc2)CCO1 (stereo not given) | -0.0532% | 1.06% | 0.919% | 1.54% | 1.87% | 0.0657% | 1.23% | 0.346% | 1.9% | 1.85%
14 | NCCc1c[nH]cn1 | -0.622% | 0.871% | -1.55% | 0.0733% | 1.84% | 3.55% | -2.23% | 0.269% | -0.51% | 22.9%
15 | Cc1nnc(C(=O)NC(C)(C)c2nc(C(=O)NCc3ccc(F)cc3)c(O)c(=O)n2C)o1 | 1.77% | -0.226% | 2.62% | 2.15% | 2.25% | -0.564% | 4.29% | -0.0786% | 2.47% | 0.152%
16 | CN1CCN2c3ccccc3Cc3ccccc3C2C1 (stereo not given) | 1.33% | -0.487% | 0.702% | -0.0886% | 2.14% | -2.26% | 2.01% | -0.203% | -0.707% | -2.33%
17 | NC(=O)C(c1ccccc1)(c1ccccc1)[C@@H]1CCN(CCc2ccc3c(c2)CCO3)C1 | 2.96% | 2.86% | 0.954% | 1.04% | 4.33% | 2.82% | 1.33% | 0.535% | 2.52% | 0.646%
18 | CCOC(=O)C1=C[C@]2(CC)CCCN3CCc4c(n1c1ccccc41)[C@@H]32 | -2.05% | 0.343% | 1.55% | 0.728% | 0.726% | -1.58% | 34.5% | 1.95% | 0.167% | 3.3%
19 | CN(C)CCOC(C)(c1ccccc1)c1ccccn1 (stereo not given) | -1.53% | -0.506% | 0.0494% | -1.25% | 0.245% | -0.355% | -1.65% | -0.218% | -0.777% | 0.1%
